Experimental data from the supplement of paper PMC11732987, “Enantioselective OTUD7B fragment discovery through chemoproteomics screening and high-throughput optimisation” (Communications Chemistry, 2025).
A number with no mark means an inactive call.

How the values were obtained:
Assay in all cases: log2 ratio of Biotin-Ahx-Ub-VS probe labelling (fragment/DMSO); higher = less target engagement (more negative = stronger competition), active = hit call of the paper (q ≤ 0.05, log2 ratio ≤ -1)
Conditions in all cases: compound concentration: 200 uM; treatment time: 3 h
[1] = target: T1, USP19 (UniProt O94966)
T1 sequence (whole entry): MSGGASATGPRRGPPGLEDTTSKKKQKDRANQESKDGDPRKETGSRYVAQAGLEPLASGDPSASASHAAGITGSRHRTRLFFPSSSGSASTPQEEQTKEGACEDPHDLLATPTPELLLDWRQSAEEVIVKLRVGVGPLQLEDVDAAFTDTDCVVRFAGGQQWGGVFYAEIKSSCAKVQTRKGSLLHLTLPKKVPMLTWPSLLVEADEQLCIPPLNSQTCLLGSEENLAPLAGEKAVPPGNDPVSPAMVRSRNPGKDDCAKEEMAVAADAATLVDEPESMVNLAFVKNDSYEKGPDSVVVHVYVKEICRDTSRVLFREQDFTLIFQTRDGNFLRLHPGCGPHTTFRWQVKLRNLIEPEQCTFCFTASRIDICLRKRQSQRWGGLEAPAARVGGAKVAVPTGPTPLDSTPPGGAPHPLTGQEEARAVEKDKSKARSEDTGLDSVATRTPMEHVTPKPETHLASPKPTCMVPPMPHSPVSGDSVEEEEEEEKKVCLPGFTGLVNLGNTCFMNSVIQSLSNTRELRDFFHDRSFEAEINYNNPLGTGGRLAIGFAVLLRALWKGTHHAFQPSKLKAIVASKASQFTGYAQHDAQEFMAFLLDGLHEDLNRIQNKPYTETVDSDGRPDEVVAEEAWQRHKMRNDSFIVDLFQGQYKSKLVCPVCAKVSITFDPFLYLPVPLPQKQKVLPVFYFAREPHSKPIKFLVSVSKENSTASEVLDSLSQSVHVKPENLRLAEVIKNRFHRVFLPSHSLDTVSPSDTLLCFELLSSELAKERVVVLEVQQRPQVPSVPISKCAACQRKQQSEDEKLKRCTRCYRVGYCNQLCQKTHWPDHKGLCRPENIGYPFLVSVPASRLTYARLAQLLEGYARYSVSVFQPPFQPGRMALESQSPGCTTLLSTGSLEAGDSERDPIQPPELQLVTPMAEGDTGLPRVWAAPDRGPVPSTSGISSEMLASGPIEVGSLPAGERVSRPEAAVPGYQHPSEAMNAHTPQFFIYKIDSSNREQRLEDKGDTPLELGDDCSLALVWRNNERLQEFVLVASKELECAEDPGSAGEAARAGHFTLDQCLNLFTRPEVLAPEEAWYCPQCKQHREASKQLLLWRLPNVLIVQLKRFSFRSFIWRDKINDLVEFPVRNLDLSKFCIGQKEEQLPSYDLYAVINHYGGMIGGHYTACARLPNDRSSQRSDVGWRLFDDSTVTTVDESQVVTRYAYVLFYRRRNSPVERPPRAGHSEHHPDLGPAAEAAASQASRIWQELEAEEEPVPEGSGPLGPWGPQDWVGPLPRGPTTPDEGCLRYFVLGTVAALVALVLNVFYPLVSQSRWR
How it was run: (§1)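 Global-median-normalised Spectronaut label-free quantities were compared by unpaired t-test, and values are average log2 ratios of fragment over vehicle. Only proteins with ≥2 unique peptides were used. HEK293T lysate (495 µg per sample) was treated in triplicate with fragment at 200 µM or vehicle for 3 h and then with Biotin-Ahx-Ub-VS at 0.5 µM final for 1 h. Labelled DUBs were then NeutrAvidin-enriched, digested with LysC and trypsin, and run by diaPASEF LC-MS/MS.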

[2] = target: USP24 (UniProt Q9UPU5)
How it was run: as §1

[3] = target: T2, USP25 (UniProt Q9UHP3)
T2 sequence (whole entry): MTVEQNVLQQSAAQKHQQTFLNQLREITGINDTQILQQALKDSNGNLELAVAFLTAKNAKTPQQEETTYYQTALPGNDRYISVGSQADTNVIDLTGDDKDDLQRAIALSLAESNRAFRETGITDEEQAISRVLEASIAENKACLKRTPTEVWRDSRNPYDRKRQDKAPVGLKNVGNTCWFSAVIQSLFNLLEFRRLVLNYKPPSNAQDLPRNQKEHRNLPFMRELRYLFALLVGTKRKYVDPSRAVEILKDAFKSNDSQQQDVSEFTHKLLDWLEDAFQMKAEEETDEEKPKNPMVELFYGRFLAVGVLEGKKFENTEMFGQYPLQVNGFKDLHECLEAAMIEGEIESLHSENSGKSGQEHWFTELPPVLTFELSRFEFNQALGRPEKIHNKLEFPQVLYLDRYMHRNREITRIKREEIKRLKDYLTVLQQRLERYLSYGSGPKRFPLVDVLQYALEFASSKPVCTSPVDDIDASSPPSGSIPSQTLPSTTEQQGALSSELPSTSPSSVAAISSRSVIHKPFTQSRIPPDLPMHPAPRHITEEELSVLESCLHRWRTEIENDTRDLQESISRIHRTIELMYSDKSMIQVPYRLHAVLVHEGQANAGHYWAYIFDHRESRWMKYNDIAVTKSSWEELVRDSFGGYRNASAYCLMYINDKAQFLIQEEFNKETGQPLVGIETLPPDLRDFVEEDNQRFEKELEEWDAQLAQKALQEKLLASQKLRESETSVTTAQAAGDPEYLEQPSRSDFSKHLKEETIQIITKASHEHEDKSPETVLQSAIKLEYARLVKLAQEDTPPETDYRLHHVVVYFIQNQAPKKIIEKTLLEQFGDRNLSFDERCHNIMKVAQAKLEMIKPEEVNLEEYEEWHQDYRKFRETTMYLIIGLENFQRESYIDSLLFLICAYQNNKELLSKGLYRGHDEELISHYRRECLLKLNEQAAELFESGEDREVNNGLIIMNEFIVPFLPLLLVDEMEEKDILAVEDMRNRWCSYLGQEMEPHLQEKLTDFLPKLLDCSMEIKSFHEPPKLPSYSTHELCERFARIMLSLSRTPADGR
How it was run: as §1

[4] = target: T3, USP28 (UniProt Q96RU2)
T3 sequence (whole entry): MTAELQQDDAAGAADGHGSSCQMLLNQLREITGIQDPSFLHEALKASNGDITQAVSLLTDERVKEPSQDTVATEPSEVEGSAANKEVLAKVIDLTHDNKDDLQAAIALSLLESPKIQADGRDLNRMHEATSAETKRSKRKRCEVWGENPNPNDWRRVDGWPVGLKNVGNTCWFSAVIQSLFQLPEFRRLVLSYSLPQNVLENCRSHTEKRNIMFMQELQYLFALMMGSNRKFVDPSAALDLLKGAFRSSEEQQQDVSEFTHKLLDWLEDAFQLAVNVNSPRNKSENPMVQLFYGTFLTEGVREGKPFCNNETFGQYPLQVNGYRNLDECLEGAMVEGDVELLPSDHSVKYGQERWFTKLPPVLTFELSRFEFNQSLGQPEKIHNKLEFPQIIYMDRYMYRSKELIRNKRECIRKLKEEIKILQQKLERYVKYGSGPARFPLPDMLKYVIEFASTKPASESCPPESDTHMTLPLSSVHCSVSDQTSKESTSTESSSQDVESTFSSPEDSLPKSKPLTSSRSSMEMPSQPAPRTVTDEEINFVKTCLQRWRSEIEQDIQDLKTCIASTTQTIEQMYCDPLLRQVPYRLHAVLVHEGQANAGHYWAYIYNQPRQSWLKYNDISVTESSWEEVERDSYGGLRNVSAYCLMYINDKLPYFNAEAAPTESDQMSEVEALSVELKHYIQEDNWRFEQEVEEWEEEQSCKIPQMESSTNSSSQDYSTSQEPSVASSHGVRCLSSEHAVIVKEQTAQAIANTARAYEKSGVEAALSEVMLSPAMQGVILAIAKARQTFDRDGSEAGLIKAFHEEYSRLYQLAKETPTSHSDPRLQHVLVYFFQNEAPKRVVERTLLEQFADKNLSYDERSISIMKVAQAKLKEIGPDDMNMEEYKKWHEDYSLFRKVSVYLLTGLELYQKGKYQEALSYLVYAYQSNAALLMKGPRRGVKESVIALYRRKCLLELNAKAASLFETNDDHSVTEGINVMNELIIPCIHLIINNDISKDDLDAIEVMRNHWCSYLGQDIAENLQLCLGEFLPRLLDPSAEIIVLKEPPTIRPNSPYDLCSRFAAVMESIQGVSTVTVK
How it was run: as §1

Chain of USP24 (Q9UPU5 whole entry): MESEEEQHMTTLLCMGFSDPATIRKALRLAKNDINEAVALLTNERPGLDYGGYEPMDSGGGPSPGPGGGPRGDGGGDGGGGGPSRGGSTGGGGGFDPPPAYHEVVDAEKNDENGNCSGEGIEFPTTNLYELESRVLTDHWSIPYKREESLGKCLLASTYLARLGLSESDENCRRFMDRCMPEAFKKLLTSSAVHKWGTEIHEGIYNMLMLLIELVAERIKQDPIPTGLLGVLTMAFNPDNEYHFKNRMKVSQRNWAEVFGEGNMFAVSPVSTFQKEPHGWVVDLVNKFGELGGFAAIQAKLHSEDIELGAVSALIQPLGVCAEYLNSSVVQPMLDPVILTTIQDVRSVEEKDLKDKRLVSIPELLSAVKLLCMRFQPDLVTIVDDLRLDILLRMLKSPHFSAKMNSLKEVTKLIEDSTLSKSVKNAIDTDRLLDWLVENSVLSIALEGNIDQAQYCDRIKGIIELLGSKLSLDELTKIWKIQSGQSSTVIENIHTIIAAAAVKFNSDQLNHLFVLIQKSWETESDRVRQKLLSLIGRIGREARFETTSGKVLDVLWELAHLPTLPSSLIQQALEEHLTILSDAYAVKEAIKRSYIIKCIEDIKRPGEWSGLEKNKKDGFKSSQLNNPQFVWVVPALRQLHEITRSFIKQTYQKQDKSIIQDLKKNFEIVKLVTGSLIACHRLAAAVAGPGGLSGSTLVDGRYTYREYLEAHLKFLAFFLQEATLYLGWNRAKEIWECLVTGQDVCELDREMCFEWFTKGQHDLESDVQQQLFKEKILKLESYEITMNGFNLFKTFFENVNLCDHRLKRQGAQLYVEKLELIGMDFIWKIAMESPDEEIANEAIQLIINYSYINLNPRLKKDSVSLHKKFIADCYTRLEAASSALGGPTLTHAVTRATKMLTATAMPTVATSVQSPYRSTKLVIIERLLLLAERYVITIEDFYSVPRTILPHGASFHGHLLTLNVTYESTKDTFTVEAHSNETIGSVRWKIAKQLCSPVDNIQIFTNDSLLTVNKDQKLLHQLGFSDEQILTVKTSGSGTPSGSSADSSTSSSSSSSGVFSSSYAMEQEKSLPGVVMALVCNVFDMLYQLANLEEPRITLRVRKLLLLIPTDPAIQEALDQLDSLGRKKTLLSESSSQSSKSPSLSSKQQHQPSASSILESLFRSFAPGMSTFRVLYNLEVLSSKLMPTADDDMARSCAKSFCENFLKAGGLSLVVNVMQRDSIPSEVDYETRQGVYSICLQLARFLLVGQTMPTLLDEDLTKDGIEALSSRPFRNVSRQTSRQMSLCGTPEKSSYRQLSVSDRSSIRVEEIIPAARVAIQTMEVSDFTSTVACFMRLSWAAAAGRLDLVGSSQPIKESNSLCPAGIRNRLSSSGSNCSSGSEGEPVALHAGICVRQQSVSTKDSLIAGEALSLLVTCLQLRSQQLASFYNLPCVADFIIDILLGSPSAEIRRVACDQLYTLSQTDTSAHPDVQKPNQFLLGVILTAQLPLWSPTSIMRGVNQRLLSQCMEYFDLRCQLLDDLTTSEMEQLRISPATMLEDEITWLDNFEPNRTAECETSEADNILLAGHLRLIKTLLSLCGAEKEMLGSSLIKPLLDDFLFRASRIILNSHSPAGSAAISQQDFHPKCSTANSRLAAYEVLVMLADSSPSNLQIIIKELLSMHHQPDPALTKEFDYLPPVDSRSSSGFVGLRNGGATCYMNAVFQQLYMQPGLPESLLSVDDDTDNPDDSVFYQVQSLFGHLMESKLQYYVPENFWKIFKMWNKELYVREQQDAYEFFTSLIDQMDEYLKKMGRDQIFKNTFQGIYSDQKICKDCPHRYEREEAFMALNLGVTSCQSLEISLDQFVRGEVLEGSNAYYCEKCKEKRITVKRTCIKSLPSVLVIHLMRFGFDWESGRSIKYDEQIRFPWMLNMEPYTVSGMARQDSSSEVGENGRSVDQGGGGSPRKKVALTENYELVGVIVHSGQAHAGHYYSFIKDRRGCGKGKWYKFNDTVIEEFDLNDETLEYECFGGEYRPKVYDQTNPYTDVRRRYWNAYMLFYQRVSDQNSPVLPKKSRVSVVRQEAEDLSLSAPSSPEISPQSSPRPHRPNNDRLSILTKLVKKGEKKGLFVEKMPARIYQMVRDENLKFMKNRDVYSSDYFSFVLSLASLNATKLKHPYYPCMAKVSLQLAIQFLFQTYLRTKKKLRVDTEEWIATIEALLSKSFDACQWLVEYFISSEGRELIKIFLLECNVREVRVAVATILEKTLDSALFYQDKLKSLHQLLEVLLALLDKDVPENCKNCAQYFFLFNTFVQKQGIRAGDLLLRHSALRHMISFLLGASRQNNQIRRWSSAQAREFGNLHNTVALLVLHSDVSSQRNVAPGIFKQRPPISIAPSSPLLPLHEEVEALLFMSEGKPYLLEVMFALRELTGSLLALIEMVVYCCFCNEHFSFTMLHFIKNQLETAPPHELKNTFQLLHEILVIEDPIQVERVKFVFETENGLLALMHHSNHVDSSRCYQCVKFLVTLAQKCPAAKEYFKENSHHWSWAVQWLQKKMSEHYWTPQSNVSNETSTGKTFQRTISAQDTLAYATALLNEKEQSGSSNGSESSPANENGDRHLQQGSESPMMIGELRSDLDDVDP

Q: `CN(C(=O)CCl)c1nc2ccccc2s1` was tested. Which “log2 ratio of Biotin-Ahx-Ub-VS probe labelling” value (shortened to “log2 ratio”) [1] did it give?
A: Its value is -0.126.

Q: And the “log2 ratio” value [2]?
A: Its value is -1.2 (active).

Q: What about the “log2 ratio” value [3] of the same compound?
A: The value was -0.235.

Q: What about the “log2 ratio” value [4] of the same compound?
A: Its value is -0.444.
